Consider 16 molecules from PubChem BioAssay.

The target in one assay is Albumin (Bos taurus) (UniProt P02769). Briefly: compounds binding labelled BSA control protein – biochemical, small-molecule microarray, Alexa647 label, 635/667 nm fluorescence, artefact control for SMM control protein annotation, profiling panel (AID 1118).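 Note: score merges 667 nm emission intensity and signal-to-noise per printed compound spot.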 The following applies: BSA-A647 binding, fluorescence 635 nm, higher = more signal.
Sequence of Albumin (Bos taurus) (P02769 whole entry, looked up): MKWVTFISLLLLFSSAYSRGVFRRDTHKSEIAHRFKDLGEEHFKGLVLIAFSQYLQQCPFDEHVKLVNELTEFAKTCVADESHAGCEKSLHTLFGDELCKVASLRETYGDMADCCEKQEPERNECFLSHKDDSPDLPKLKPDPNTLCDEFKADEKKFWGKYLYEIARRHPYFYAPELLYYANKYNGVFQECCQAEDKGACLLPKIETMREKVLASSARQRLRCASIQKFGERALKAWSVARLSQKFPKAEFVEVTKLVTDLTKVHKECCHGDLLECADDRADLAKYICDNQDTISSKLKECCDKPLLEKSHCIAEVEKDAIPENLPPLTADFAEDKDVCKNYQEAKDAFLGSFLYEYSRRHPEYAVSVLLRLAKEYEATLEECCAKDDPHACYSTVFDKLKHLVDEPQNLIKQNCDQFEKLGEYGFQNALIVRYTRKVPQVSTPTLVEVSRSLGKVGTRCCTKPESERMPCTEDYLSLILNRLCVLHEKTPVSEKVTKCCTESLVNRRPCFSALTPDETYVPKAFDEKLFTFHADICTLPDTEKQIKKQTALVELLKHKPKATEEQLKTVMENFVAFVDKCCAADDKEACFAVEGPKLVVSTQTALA
The nature of assay [1]: probe aXIP binding to arrayed compounds – biochemical, NeuroSMM set, 635/667 nm fluorescence, primary screen (AID 1119).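 Note: probe is the protein aXip251-270 applied at 1 µg/mL to compound-printed slides; binding of probe to printed compounds measured as 667 nm fluorescence plus signal to noise.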 The following applies: small-molecule microarray, higher = more signal, called active from +8 up or from −8 down.
The nature of assay [2]: probe aNOTCH3 binding on compound microarray – biochemical, small-molecule microarray, 635/667 nm fluorescence, primary screen (AID 1120).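 Note: probe is a biotin-tagged antibody raised against NOTCH3 rather than NOTCH3 protein; score merges spot fluorescence near 667 nm with spot signal to noise.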 The following applies: higher = more signal.
A short description of assay [3]: probe aNOTCH2 binding on compound microarray – biochemical, small-molecule microarray, 635/667 nm fluorescence, primary screen (AID 1121).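 Note: score merges feature fluorescence read at 667 nm with its signal to noise.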 The following applies: higher = more signal.
For assay [4], the target named is Carbonic anhydrase 2 (Homo sapiens) (UniProt P00918). Briefly: compounds binding carbonic anhydrase 2 – biochemical, small-molecule microarray, Alexa647-labelled CAII, profiling panel (AID 1122). The following applies: CAII-A647 binding fluorescence, higher = more signal.
The nature of assay [5]: COS7 lysate on small-molecule microarray, probe aHis, 635 nm (AID 1123).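 Note: z-score combines 667nm fluorescence intensity with signal-to-noise per printed compound spot.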 The following applies: COS7 cell lysate, fluorescence, higher = more signal.
Assay [6] is described as follows: probe aLAP1 signal on lysate-treated microarray – cell lysate, small-molecule microarray, COS7 lysate, primary screen (AID 1124).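 Note: lysate comes from COS7 cells expressing LAP1 and is applied at 0.3 µg/mL; score merges spot fluorescence near 667 nm with signal-to-noise over triplicate slides.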 The following applies: probe aLAP1, fluorescence, higher = more signal.
In the next assay the test system is Sam68 (KHDRBS1). Briefly: compounds binding KHDRBS1 protein – biochemical, small-molecule microarray, 635 nm fluorescence, primary screen (AID 1125).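 Note: score merges 667 nm channel intensity with signal to noise over triplicate slides.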 The following applies: higher = more signal.
The test system of assay [7] is Chordin-like protein 2 (CHRDL2). Briefly: compounds binding chordin-like 2 – biochemical, small-molecule microarray, 635 nm fluorescence, primary screen (AID 1126).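 Note: printed compound slides probed with Chrdl2 protein at 4 µg/mL for 1 h at 4 C; score merges 667 nm emission intensity with signal to noise over three replicate slides.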 The following applies: fluorescence 635 nm, higher = more signal.
For assay [8], the target named is Concanavalin-A (Canavalia ensiformis) (UniProt P02866). Briefly: compounds binding concanavalin A lectin – biochemical, small-molecule microarray, Alexa647 label, 635 nm, artefact control for SMM control protein annotation, primary screen (AID 1127).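 Note: z combines 667 nm emission intensity with signal-to-noise across three replicate slides.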 The following applies: ConA-A647 binding fluorescence, higher = more signal.
Sequence of Concanavalin-A (Canavalia ensiformis) (P02866 whole entry, looked up): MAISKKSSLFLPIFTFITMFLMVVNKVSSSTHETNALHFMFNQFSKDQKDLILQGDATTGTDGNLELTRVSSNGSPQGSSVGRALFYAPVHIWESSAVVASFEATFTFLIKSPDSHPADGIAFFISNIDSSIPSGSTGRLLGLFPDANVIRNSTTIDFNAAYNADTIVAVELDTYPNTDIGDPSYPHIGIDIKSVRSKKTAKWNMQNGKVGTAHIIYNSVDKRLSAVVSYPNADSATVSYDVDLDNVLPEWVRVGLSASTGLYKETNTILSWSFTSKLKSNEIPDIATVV

Structures are written as SMILES. Active and inactive are the calls of the source.

In the case of `CO[C@H]1COC(=O)CC=C[C@@H](C)[C@H](OC)COC(=O)CCC[C@@H]1C`, the composite z-score with Albumin (Bos taurus) is -0.913; in assay [2] it was -0.149; in [3] it was -0.118; in assay [4], -0.601; in assay [5], 0.302; in assay [6], 0.923. Besides, the composite z-score is 0.0465 in the assay on Sam68 (KHDRBS1), 1.41 in [7] and -0.819 in [8]. The composite Z-score in [1] was 0.0032 (inactive).

`CO[C@H]1COC(=O)[C@@H]2CCCN2C(=O)CC=C[C@@H](C)[C@H](OC)COC(=O)[C@@H](OCc2ccccc2)C=C[C@@H]1C`: the composite z-score is -0.761 with Albumin (Bos taurus); 0.114 in assay [2]; -0.115 in assay [3]; -0.499 in assay [4]; -0.756 in [5]; -0.549 in assay [6]. Also, the composite z-score in the assay with Sam68 (KHDRBS1) is -0.11; in assay [7], 1.33; in assay [8], -0.4. In [1], the composite Z-score is -1.04 (inactive).

`CCOC(=O)[C@H](CC(C)C)NC(=O)CCC1CC(OC(=O)NCc2ccc3c(c2)OCO3)CC2(CCCC(COC(=O)NCC3CCCCC3)O2)O1` (stereo not given in full): the composite z-score was 0.235 in the assay with Albumin (Bos taurus); 0.31 in assay [2]; -0.207 in [3]; 0.368 in [4]; 0.636 in assay [5]; 0.244 in [6]. Also, the composite z-score in the assay on Sam68 (KHDRBS1) is 1.32; in assay [7] it was 0.567; in assay [8] it was 0.512. In [1], the composite Z-score was 0.189 (inactive).

Turning to `O=C(NN=C1C[C@@H](O)[C@@H](O)[C@@H]2[C@@H]3C(=O)N(C4CCCCC4)C(=O)[C@@H]3CC[C@@H]12)OCc1ccccc1`, the composite z-score in the assay with Albumin (Bos taurus) was 0.566; in assay [2] it was -0.0873; in [3], -0.258; in [4] it was -0.129; in [5], -0.107; in assay [6], 1.74. The composite z-score in the assay on Sam68 (KHDRBS1) was -0.881; in assay [7] it was 0.425; in [8] it was 0.457. Moreover, the composite Z-score in assay [1] is -0.243 (inactive).

For the molecule `CC(=O)OC[C@H]1OC(ON=CC[C@@H]2C=C[C@H](OC(C)=O)[C@@H](COC(C)=O)O2)[C@H](OC(C)=O)[C@@H](OC(C)=O)[C@@H]1OC(C)=O` (stereo not given in full), the composite z-score was 0.0478 with Albumin (Bos taurus); 0.144 in [2]; -0.14 in assay [3]; -0.451 in assay [4]; -0.011 in assay [5]; 0.31 in assay [6]. For the same molecule, the composite z-score with Sam68 (KHDRBS1) was 1.14; in assay [7], -0.794; in assay [8], 0.215. Besides, in assay [1], the composite Z-score was 0.359 (inactive).

For the molecule `Cc1ccc(S(=O)(=O)n2c3ccccc3c3nnc(C(=O)c4ccccc4)nc32)cc1`, the composite z-score was -0.563 in the assay with Albumin (Bos taurus); 0.12 in assay [2]; 0.012 in assay [3]; -0.141 in assay [4]; -0.111 in [5]; 0.246 in [6]. Besides, the composite z-score in the assay on Sam68 (KHDRBS1) is -0.472; in [7] it was 0.261; in assay [8] it was 0.0083. The composite Z-score in assay [1] is 0.0578 (inactive).

With `CCCCC#C[C@@H]1C=C[C@H](Oc2cc(OC)c(OC)c(OC)c2)[C@@H](COC(=O)OCC)O1`, the composite z-score was 0.227 with Albumin (Bos taurus); -0.128 in assay [2]; -0.0907 in assay [3]; -0.165 in assay [4]; -0.642 in [5]; 0.211 in assay [6]. Besides, the composite z-score in the assay on Sam68 (KHDRBS1) was -0.25; in assay [7] it was 0.251; in assay [8], -0.0793. Also, the composite Z-score in assay [1] was 0.0299 (inactive).

On to `CC(=O)O[C@H]1C2=CO[C@H](C)[C@H]3[C@H]4C5=C([C@H](O)[C@H]6O[C@H]6C5=O)[C@H](OC4C)[C@@]23C(=O)[C@@H]2O[C@@H]21` (stereo not given in full), for which the composite z-score was 0.767 with Albumin (Bos taurus); 0.0836 in assay [2]; -0.0357 in assay [3]; 0.357 in assay [4]; 0.249 in [5]; 0.228 in assay [6]. Also, the composite z-score in the assay on Sam68 (KHDRBS1) was 0.583; in assay [7] it was 0.0249; in assay [8] it was -0.185. The composite Z-score in assay [1] was 0.719 (inactive).

As to `CC(CCN1CCCc2nc(C)c(C)cc21)=NOC(C)CN1CCCCc2nc(C)c(C)cc21` (stereo not given), the composite z-score in the assay with Albumin (Bos taurus) is -0.0931; in assay [2], 0.539; in assay [3], 0.101; in assay [4] it was 0.618; in assay [5], 0.84; in [6], 0.247. Further, the composite z-score with Sam68 (KHDRBS1) turned out to be 1.3; in assay [7], 1.06; in assay [8], 1.01. Besides, in assay [1], the composite Z-score was 1.62 (inactive).

`CCOC(=O)[C@H](CC(C)C)NC(=O)CCC1CC(OC(=O)NCc2cccc3ccccc23)CC2(CCCC(COC(=O)NCc3ccncc3)O2)O1` (stereo not given in full): the composite z-score is 0.323 in the assay with Albumin (Bos taurus); -0.0658 in assay [2]; -0.14 in [3]; 0.215 in assay [4]; 0.502 in [5]; 0.218 in assay [6]. The composite z-score amounted to 1.29 with Sam68 (KHDRBS1), 0.351 in [7] and 0.67 in assay [8]. For the same molecule, in [1], the composite Z-score was -0.0775 (inactive).

With `COc1cccc([C@H]2Oc3ccc(OC)cc3C(=NOC[C@@H](O)COCc3ccco3)[C@@H]2O)c1`, the composite z-score was -0.859 in the assay with Albumin (Bos taurus); -0.235 in [2]; -0.0942 in [3]; -1.02 in [4]; -1.34 in assay [5]; -0.446 in assay [6]. Besides, the composite z-score was -2.24 in the assay with Sam68 (KHDRBS1), 0.655 in assay [7] and -3.36 in assay [8]. The composite Z-score in assay [1] is -0.874 (inactive).

For the molecule `O=C1CCCC=C1C(O)CCOC(c1ccccc1)(c1ccccc1)c1ccccc1` (stereo not given), the composite z-score in the assay with Albumin (Bos taurus) is 0.404; in [2], -0.158; in [3], -0.169; in assay [4] it was -0.252; in assay [5], -0.447; in assay [6], -0.146. Moreover, the composite z-score in the assay on Sam68 (KHDRBS1) was -1.52; in assay [7], -0.0466; in [8] it was -0.542. Moreover, the composite Z-score in [1] was 0.142 (inactive).

With `CCCCC#C[C@@H]1C=C[C@H](Oc2ccc(C(=O)OC)cc2)[C@@H](COC(=O)OCC)O1`, the composite z-score in the assay with Albumin (Bos taurus) was 0.109; in assay [2] it was -0.106; in [3] it was -0.0578; in assay [4], 0.39; in assay [5], 0.205; in assay [6] it was 0.0053. The composite z-score is 0.769 in the assay with Sam68 (KHDRBS1), 0.978 in assay [7] and 0.64 in [8]. The composite Z-score in assay [1] was -0.0877 (inactive).

`CO[C@H]1COC(=O)[C@H](C)NC(=O)CC=C[C@@H](C)[C@H](OC)COC(=O)[C@@H](OCc2ccccc2)C=C[C@@H]1C`: the composite z-score with Albumin (Bos taurus) was -0.744; in assay [2], -0.068; in assay [3], -0.0657; in assay [4], -0.722; in [5], -0.724; in assay [6], -0.198. The composite z-score is -0.206 in the assay with Sam68 (KHDRBS1), 1.06 in assay [7] and -0.909 in assay [8]. For the same molecule, in [1], the composite Z-score was -0.0157 (inactive).

For `COC(=O)[C@H](C)NC(=O)CCC1CC(OC(=O)NCc2ccc3c(c2)OCO3)CC2(CCCC(COC(=O)NCc3cccc(C(F)(F)F)c3)O2)O1` (stereo not given in full), the composite z-score with Albumin (Bos taurus) is 0.133; in assay [2], -0.0014; in assay [3], -0.133; in assay [4] it was 0.424; in assay [5], 1.08; in [6], 0.234. Also, the composite z-score with Sam68 (KHDRBS1) was found to be 1.02; in assay [7], 0.301; in assay [8], 0.746. For the same molecule, in assay [1], the composite Z-score is 0.298 (inactive).

With `COC(=O)CC=C[C@@H](C)[C@@H](C=NOC[C@@H](O)[C@H]1O[C@@H]2OC(C)(C)O[C@@H]2[C@H]1O)NS(=O)(=O)c1ccc(C)cc1`, the composite z-score is -0.0786 in the assay with Albumin (Bos taurus); -0.215 in [2]; -0.289 in assay [3]; -0.0777 in assay [4]; -0.152 in [5]; -0.372 in [6]. Also, the results for the composite z-score (in the assay with Sam68 (KHDRBS1); in assay [7]; in [8]) were 0.524, 0.42 and -0.137, respectively. For the same molecule, the composite Z-score in assay [1] is -0.72 (inactive).
